# Compound activity deposited in PubChem BioAssay by National Center for Advancing Translational Sciences (NCATS).
# An excerpt weighted towards active compounds, which were near 14% of everything screened.
# Lassa entry inh – Lassa virus entry inhibition; 300,000 compounds, 1.2% hits; Potency, µM (highest dose often 37.9 µM), without a hit: at the highest dose activity change, negative = inhibition, most hits filed as inhibitors; Lassa virus pseudotype entry inhibition, cell reporter; calls by dose curve; tested in HEK293 cells; also: potency is read from the fitted curve at half-maximal effect; nearly all actives have a fitted effect of over 50% in size
# Pf growth 96h – P. falciparum growth inhibition at 96 hours; AID 504834; P. falciparum luciferase reporter growth, 96 h; 320,000 compounds, 6.9% hits; Potency, µM (series often up to 28.7 µM), inactives show top-dose activity change, negative = inhibition, hits mostly inhibitors; also: potency is read from the fitted curve at half-maximal effect
#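 P. falciparum expressing integrated firefly luciferase grown in erythrocytes (2% hematocrit, 0.05% parasitemia final) with compounds for 96 hours at 37 C, 5% CO2. Growth inhibition read as loss of luminescence after adding luciferase detection reagent.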
# HCV inh – blocks hepatitis C virus | AID 651820 | 340,000 compounds, 3.4% hits | Huh7.5.1 HCVcc-Cre infection, luciferase reporter, 44 h | Potency, µM (top dose mostly 41.8 µM), for the others: at the highest dose activity change, negative = inhibition, usual class: inhibitors; also: potency is read from the fitted curve at half-maximal effect
#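 HCVcc-Cre virus at an moi near 0.5 was added right after compound to cells cultured 4 h from seeding (1,000 cells/well). Luciferase activity was determined 44 h later, 15 min after substrate addition at RT.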
# HCMV inh – inhibitors of human cytomegalovirus; HFF cells, HCMV-luciferase reporter, 72 h; hits give low values; AID 1259415; activity change, negative = inhibition, % at 57.5 µM; 410,000 compounds, 4.5% hits; in the data active = activity change below about -60%; inconclusive = no clear call, values can overlap the other calls; inactive = above about -39%
#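 After 16 h attachment at 37C, HFF cells received test compound and HCMV-luciferase (1 PFU/cell); reporter luminescence read 72 h later, data normalized against buffer-only and known inhibitor Salinomycin.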
# Marburg entry inh – blocks Marburg virus binding to or entry into cells. Marburg virus pseudotyped entry inhibition, cell reporter. Potency, µM (series often up to 37.8 µM), inactives show top-dose activity change, negative = inhibition, most hits filed as inhibitors. 300,000 compounds, 1.8% hits. AID 540276; calls by dose curve; tested in HEK293 cells; also: potency is read from the fitted curve at half-maximal effect
# Pf growth 48h – inhibits P. falciparum growth in the first generation, 48 h | P. falciparum luciferase growth in erythrocytes, 48 h | Potency, µM (titrated, usually from 28.7 µM), for the others: top-dose activity change, negative = inhibition, hits mostly inhibitors | 310,000 compounds, 5.9% hits; also: potency is read from the fitted curve at half-maximal effect
#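 Growth was read as firefly luciferase luminescence after a 48 h, 37 C, 5% CO2 exposure of compounds to reporter-bearing P. falciparum cultures (0.1% parasitemia, 2% hematocrit final) in Albumax-supplemented RPMI 1640.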
# Starred values were filed as active, the others as inactive; u = inconclusive; x = not tested or not shown; ! = not active in a repeat; [ ] = another dose, or the depositor's remark. Unless noted, calls follow the shape of the dose curve; as a rule, active = well fitted inhibition curve with a large enough effect; inconclusive = small, poorly fitted or top-dose-only effect, or another doubt; inactive = no such curve, though single readings can be large or run the other way. % is scaled to controls: 0 for no effect and ±100 for the full control effect.
SMILES,Lassa entry inh,Pf growth 96h,HCV inh,HCMV inh,Marburg entry inh,Pf growth 48h
CC(C)C[C@H]1CN([C@@H](Cc2ccccc2)CN2CCCC2CN2C(=S)NC[C@@H]2Cc2ccccc2)C(=S)N1CC1CCCCC1 (some centres undefined),x,x,x,-26,x,x
NS(=O)(=O)c1cccc(Nc2nc3ccccc3nc2NS(=O)(=O)c2ccc(Cl)cc2)c1,-5%[46.1 µM],x,8%,17,u,x
COC(=O)[C@@]1(Cc2ccc(F)cc2)[C@H]2c3cc(C(=O)N(C)C)n(Cc4ccccn4)c3C[C@H]2CN1C(=O)c1ccccc1,u,2.9µM*,12%,4,-27%,3.3µM*
COc1ccc(Cn2c(=O)[nH]c3cc(C(=O)N4CCN(c5ccc(C(C)=O)cc5)CC4)ccc3c2=O)cc1,1%[46.1 µM],12µM*,-15%,-30,0%[46.1 µM],-20%
C=CCOc1c(CNc2ccc(C(=O)O)cc2)cccc1OC,11%,4.7µM*,33%,3,4%,13%
CCC1SC2=NC(C)=C(C(=O)OCC(C)C)C(/C=C/c3ccccc3OC)N2C1=O (centres undefined),-17%,12µM*,-8%,-11,-21%,u
COc1ccc2nc3sc(C(=O)NCCN4CCc5ccccc5C4)cc3cc2c1,10%,u,-29%,8,u,9.3µM*
Cc1ccc(-c2ccc(=O)n(C(C)C(=O)Nc3ccccc3Cl)n2)cc1C (centres undefined),6%[46.1 µM],x,x,7,-19%[46.1 µM],x
Cc1cccc(C(=O)Nc2cccc(OCc3cc(=O)n4cccc(C)c4n3)c2)c1,4%[46.1 µM],x,x,-24,x,x
COc1ccc(/C=C/c2nc(C#N)c(NC3CCCCC3)o2)cc1OC,-26%[46.1 µM],x,x,-2,-4%[46.1 µM],x
CCOc1ccc(NC(=O)CSc2ccc3ccccc3n2)cc1,0%[46.1 µM],x,x,-5,-2%[46.1 µM],x
COc1ccc(/C=C2\N=C(SC)N(c3ccccc3OC)C2=O)cc1,x,u,u,-96*,x,u
CC(C)c1ccc(CNc2nc(-c3ccco3)nn2C(=O)c2ccc([N+](=O)[O-])cc2)cc1,13%[46.1 µM],x,x,57,21%[46.1 µM],x
O=C(COc1ccc(F)cc1)N1CCC(c2ccccc2)C1 (centres undefined),-1%,u,6%,41,15%,157%
COc1cccc(NC(=O)c2ccccc2C(F)(F)F)c1,8%[46.1 µM],13%,8%,u,u,16%
CCN(C(=O)CSc1nc2ccccc2n1Cc1ccccc1C#N)c1ccccc1,-3%[46.1 µM],x,x,-5,x,x
COc1ccc(NC(=O)c2ccc([N+](=O)[O-])s2)c([N+](=O)[O-])c1,x,u,-8%,-85*,x,47%
CCOC(=O)C1CCN(C(=O)C(=O)c2cn(CC(=O)N3CCCCCC3)c3ccccc23)CC1,-10%[46.1 µM],10µM*,-26%,145,-19%[46.1 µM],12µM*
CCOC(=O)c1ccc2c(c1)N(CC(=O)Nc1ccc(C)cc1C)C(=O)c1ccccc1S2,10%[46.1 µM],x,x,7,x,x
CCC1=C(OC(=O)N(CC)CC)N2C(=O)OC(=NCCc3c[nH]c4ccccc34)[C@]2(Cc2ccccc2)[C@H]2C1=CC[C@H]1C(=O)N(C)C(=O)[C@H]12,x,12µM*,-29%,u,x,10µM*
COC(=O)c1ccc(Cn2c(=O)cc(C(F)(F)F)c3c(C)nn(C)c32)cc1,17%[46.1 µM],x,x,11,x,x
Cc1ccc(NC(=O)c2cccc3c2C(=O)N(C2CCCCC2)C3)c(Cl)c1,u,4.7µM*,u,x,2%[46.1 µM],u
CN(C)CCCNC(=O)/C(=C/c1ccc(-c2ccc([N+](=O)[O-])cc2)o1)NC(=O)c1ccccc1,x,u,u,-8,x,u
CCCc1c(NC(=O)Nc2ccc(F)cc2)cnn1-c1ccc(Cl)cc1,5µM*,u,15%,-81*,u,6.6µM*
C=C(C)C(=O)Nc1cccc(C2=NOC3(C2)C[C@H](C(N)=O)N(C(=O)c2ccccc2C(=O)c2ccccc2)C3)c1 (some centres undefined),x,13µM*,7%,-13,x,u
SMILES,Lassa entry inh,Pf growth 96h,HCV inh,HCMV inh,Marburg entry inh,Pf growth 48h
CCn1c2ccccc2c2cc(NC(=O)c3cc(OC)cc(OC)c3)ccc21,u,-16%,u,-92*,u,0%
O=C(NNC(=O)c1cccc(O)c1)Nc1ccc([N+](=O)[O-])cc1,3%[46.1 µM],28%,-3%,-96*,-3%[46.1 µM],1%
O=C(NCc1ccco1)c1ccc(-c2ccc3nccn3c2)cc1,x,x,x,16,x,x
OCCOC[C@H]1O[C@H](OCCO)[C@H](OCCO)[C@@H](OCCO)[C@@H]1OCCO (tested in a mixture with another compound),x,4%,x,x,x,-5%
C[n+]1cccc2c(Br)ccc([O-])c21,u,2.3µM*,8%,4,7%[46.1 µM],u
Cc1ccc2c(=O)cc(C(=O)Nc3ccc(S(=O)(=O)N4CCC(C)CC4)cc3)oc2c1C,0%[46.1 µM],x,x,9,u,x
Cc1ccc2oc(-c3ccc(Cl)cc3)c(O)c(=O)c2c1,1%[46.1 µM],x,x,-77*,u,x
CC(=O)N1CCN(CC(=O)Nc2cc([N+](=O)[O-])ccc2Cl)CC1,x,-3%,19%,0,5%[46.1 µM],-6%
COc1cccc(C(C)(O)c2nc(-c3ccc(OC)nc3)cs2)c1 (centres undefined),x,x,x,-62*,x,x
